Results taken from PubChem BioAssay AID720506 (National Center for Advancing Translational Sciences (NCATS), 2013).
Hit rate of the full screen: of about 2,300 compounds, about 95 (4%) were called active. Inconclusive results (about 17%) are left out. Calls come from the whole dose curve; as a rule, active = well fitted activation curve with a large enough effect; inconclusive = small, poorly fitted or top-dose-only effect; inactive = flat fitted curve, though single readings scatter. The list comes from a sample in which actives are over-represented; it also holds similar structures and randomly drawn compounds.

target: D(3) dopamine receptor (Homo sapiens) (UniProt P35462); experiment: qHTS of D3 Dopamine Receptor Agonist: D3 Dopamine Receptor B-arrestin Agonist Confirmatory Assay; conditions: DiscoveRx D3 beta-arrestin cells, luminescence, 90 min; series mostly up to 76.9 µM; note: nearly all actives have a fitted effect of over 70% in size
Sequence (P35462 whole entry, looked up): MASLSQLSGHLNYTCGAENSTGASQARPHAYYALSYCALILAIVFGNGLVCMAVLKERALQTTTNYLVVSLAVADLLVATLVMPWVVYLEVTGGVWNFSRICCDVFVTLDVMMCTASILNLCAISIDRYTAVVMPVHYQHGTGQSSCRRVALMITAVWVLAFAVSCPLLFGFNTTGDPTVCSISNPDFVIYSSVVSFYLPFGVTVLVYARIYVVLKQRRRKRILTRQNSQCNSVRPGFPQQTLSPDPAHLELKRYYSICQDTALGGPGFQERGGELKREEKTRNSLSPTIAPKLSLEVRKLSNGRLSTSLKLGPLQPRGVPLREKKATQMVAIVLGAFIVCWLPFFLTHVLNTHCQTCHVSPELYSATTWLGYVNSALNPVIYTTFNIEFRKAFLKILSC
Text: D3 DARs represent a very important target for the treatment of several neuropsychiatric disorders. Indeed, one of the most promising therapeutic applications for the D3 DAR is in the area of addiction and related disorders. […] These findings have been observed with a number of addictive substances including cocaine, amphetamine, nicotine, and alcohol. […] Increased D3 DAR activity can thus lead to neuroprotective and neurorestorative actions in the CNS. […] This assay is used to confirm the activity of the identified D3 dopamine receptor agonist. Activation is the desired outcome for this assay. NIH Molecular Libraries Probe Production Centers Network [MLPCN] NIH Chemical Genomics Center [NCGC] MLPCN Grant: NS064831 Assay Submitter (PI): David Sibley
Freshly passaged DiscoveRx D3 cells are plated in 1536 well white, solid bottom plates at a density of 1500 cells/well in 3microl of complete media. After an overnight incubation at 37 degrees C in 5% CO2, cells are loaded with 23nl of test compound from the compound library (as well as dopamine controls) using a 1536 pintool and incubated at 37 degrees C for 90 minutes. Two microliters of DiscoveRx reagent is then added to all cells, and they are incubated for an additional 30 - 60 minutes at room temperature. Following incubation, luminescence is measured on a ViewLux CCD-based luminometer reader using a 20 sec exposure time.
Potency is the fitted concentration of half-maximal effect.

Potency, active:
Cc1c(CN2CC[C@@H](N3CCN(c4ccccn4)CC3)[C@H](O)C2)[nH]c2ccc(F)cc12 28.2 µM, OC(COc1cccc2ccccc12)CN1CCN(c2ccccn2)CC1 (stereo not drawn) 8.91 µM, COC(c1ccccc1)c1nnc(CCC(=O)N2CCN(CCOc3ccccc3)CC2)o1 (stereo not drawn) 2.82 µM, O=C(CNCc1cccs1)Nc1cc(S(=O)(=O)N2CCCC2)ccc1Cl 17.8 µM, COc1cccc(OC)c1OCCN1CCN(C(=O)c2ccco2)CC1 0.631 µM, CC(CCc1ccc(O)cc1)NCc1ccc(Cl)cc1Cl (stereo not drawn) 1.78 µM, Cc1c(CC(=O)N2CCN(C(=O)C3COc4ccccc4O3)CC2)c(=O)oc2c(O)c(O)ccc12 (stereo not drawn) 28.2 µM, O=C(CN1CCN(S(=O)(=O)c2cc(Cl)ccc2Cl)CC1)c1ccc(O)c(O)c1 35.5 µM, CC(C)(C)C(=O)OCc1nc(-c2ccc(O)c(O)c2)cs1 11.2 µM

Potency, inactive:
Cc1cnc(C(=O)N2CCCC(N3CCN(c4ccccc4F)CC3)C2)cn1 (stereo not drawn), O=C(CC1NCCc2ccccc21)Nc1cccc(Cl)c1 (stereo not drawn), Cc1c(C(=O)Nc2cccc(-c3nnc4n3CCCCC4)c2)oc2ccccc12, Cc1cc(C)c(/C=C2\C(=O)Nc3ccccc32)[nH]1, O=C1c2cccc3cccc(c23)N1CN1CCN(c2ccccn2)CC1, OC(COCc1ccco1)CN1CCN(c2ccccc2)CC1 (stereo not drawn), O=C(c1ccccc1)c1ccc(OCC(O)CN2CCCC2)cc1 (stereo not drawn), CC1(C)CC(=O)C=C(c2ccc3ncccc3c2)C1, CC(=O)C[C@@H](O)CC(=O)[C@H]1OC(=O)CCCCCCc2ccccc21, O=C(COc1coc(CN2CCN(c3ccccc3)CC2)cc1=O)Nc1ccccc1F, O=C(CCn1c(=O)[nH]c2ccccc2c1=O)NCCCN1CCN(c2cccc(Cl)c2)CC1, O=C(c1ccc2c(c1)OCCO2)C1CCN(S(=O)(=O)c2cccc(F)c2)CC1, O=S(=O)(c1ccc(F)cc1)N1CC=C(c2ccccc2)CC1, O=C1c2ccccc2S(=O)(=O)N1CC(O)Cn1c2ccccc2c2ccccc21 (stereo not drawn), Cn1c(C(=O)NCCCN2CCN(c3cccc(Cl)c3)CC2)cc2c(=O)n(C)c3ccccc3c21, COc1ccc(C2NC(=O)C(=O)/C2=C(\O)c2ccc(Cl)cc2)cc1OC (stereo not drawn), O=C(NC(=O)c1ccccc1)Nc1ccccc1O, CC(CCc1ccccc1)NCC(O)c1cccc([N+](=O)[O-])c1 (stereo not drawn), O=C(O[C@H]1[C@H](Cc2ccccc2)NS(=O)(=O)[C@H]2C[C@@H]3C=C[C@]12O3)c1ccc([N+](=O)[O-])cc1, CCCN1CC=C2C(C#N)=C(N)C(C#N)(C#N)C(c3cc(OC)ccc3OC)C2C1 (stereo not drawn), CCn1c(=O)cc(OCC(=O)NCCCN2CCN(c3cccc(Cl)c3)CC2)c2ccccc21, Nc1nonc1-n1nnc(C(=O)N/N=C/c2ccc(Cl)cc2)c1-c1ccc2c(c1)OCO2, O=C(Cc1csc(Nc2nc(=S)[nH]c3ccccc23)n1)NCCCN1CCN(c2cccc(Cl)c2)CC1, O=C(c1c(F)cccc1F)N1CCN(S(=O)(=O)c2ccc3c(c2)OCCO3)CC1, CCCN(CC(=O)Nc1ccccc1C)C(=O)c1ccc2[nH]c3c(c2c1)CC(C)CC3 (stereo not drawn), CC(C)CCN1CCN(Cc2cn[nH]c2C2CCCCC2)CC1CCO (stereo not drawn), CC[C@H](C)C(=O)N[C@H]1CCCN1C(=O)/C=C/c1ccccc1, O=c1cc(CCl)nc2scc(-c3ccccc3)n12, Cc1ccc(S(=O)(=O)N2CC(O)C[C@H]2C(=O)OCC(=O)Nc2ccc(N3CCOCC3)cc2)cc1C (stereo partly drawn), O=C(Nc1cccnc1Cl)c1cc(-c2cccc(Cl)c2)on1, COc1cc(OC)c2ccc(=O)oc2c1C(CCN1CCN(c2ccccc2)CC1)c1ccc2c(c1)OCO2 (stereo not drawn), CNC(=O)NC(=O)C(C)N1CCN(C/C=C/c2ccccc2)CC1 (stereo not drawn), [O-][N+]12CCCCC1CCCC2CO (stereo not drawn), Cc1cccc(OCC(=O)NCC(=O)N/N=C/c2ccc(N(C)C)cc2)c1, O=C(C1CC(=O)N(c2ccc(F)cc2)C1)N1CCN(c2ccccc2)CC1 (stereo not drawn), COc1ccc(CC(NC(C)=O)C(=O)N2CCN(C(=O)Nc3cccc(Cl)c3)CC2)cc1OC (stereo not drawn), CC(OC(=O)/C=C/c1ccccc1)C(=O)NC1CCCCC1C (stereo not drawn), O=C(OCc1nc2ccccc2[nH]1)C1CCCCC1, Cc1ccccc1Nc1nc(N)nc(CN2CCN(c3ccccn3)CC2)n1, COc1ccc(S(=O)(=O)N2CCSCC2)cc1, CCN(CCCNC(=O)c1ccc2c(c1)NC(=O)CN2C)c1cccc(C)c1, O=C(Nc1ccc(F)cc1F)N1CCCN(CCOc2ccccc2)CC1, O=C(NC1CCCCC1)c1ccc2c(=O)n(CC3CCCO3)c(=O)[nH]c2c1 (stereo not drawn), Cc1cccc(C)c1NC(=O)CNC(=O)c1ccc2c(c1)OCCO2, O=C(CN1CCN(c2ccccn2)CC1)NC1CCCCC1, CCn1c(=O)n(CC)c2cc(N3CCCC3)c(NC(=O)c3ccccc3Br)cc21, O=c1oc(-c2ccccc2NS(=O)(=O)c2ccc(Cl)cc2)nc2ccccc12, NS(=O)(=O)c1ccc(CCNS(=O)(=O)c2cccc3cccnc23)cc1, CCn1cc(C(=O)N2CCN(Cc3ccc4c(c3)OCO4)CC2)c2cc(OC)c(OC)cc2c1=O, CN1CCC(CN)(N2CCN(c3ccccc3)CC2)CC1, Cc1n[nH]c(C)c1S(=O)(=O)N1CCCC(C(=O)NCC2COc3ccccc3O2)C1 (stereo not drawn), O=C1CC[C@H](O)CCN1[C@H](CSc1ccc(Br)cc1)Cc1ccccc1, CNCC(O)c1ccc(O)c(O)c1 (stereo not drawn), CCC(=O)Nc1ccc(C(=O)N2CCN(C(=O)c3ccco3)CC2)cc1, O=C(NCCCN1CCN(c2ccccc2F)CC1)C1CCC(=O)N1C1CCCCC1 (stereo not drawn), COc1cc(OC)c(-n2cc(-c3ccc(Cl)cc3)[nH]c2=O)cc1Cl, COc1ccc([C@H]2CC(=O)C=C(c3ccc(CO)cc3)C2)cc1, CC(C)c1ccc2c(c1)c(SC(C)(C)C)c(CC(C)(C)C(=O)O)n2Cc1ccc(Cl)cc1, CC(C)(C)n1ncc2c(=O)n(Cc3c(Cl)cccc3Br)cnc21, CC(=C1C(=O)c2ccccc2C1=O)N1CCN(c2ccccn2)CC1, COc1cccc(NC(=O)C2CCCN(c3ncnc4c3nc3n4CCCCC3)C2)c1 (stereo not drawn), O=C(CN1CCN(c2ncccn2)CC1)Nc1ccccc1C(F)(F)F, CC(=O)Nc1ccc(OCC(O)CN2CCN(c3ccccc3Cl)CC2)cc1 (stereo not drawn), OCC[C@H]1C[C@H](O)[C@@H](O)[C@]2(Cc3ccccc3CO2)O1, CCCCC(=O)NNC(=S)NC(=O)C(c1ccccc1)c1ccccc1, CS(=O)(=O)N1CCC(C(=O)N2CCN(c3ccccc3)CC2)CC1, C/C(=N\NC(=S)NC1CCCCC1)c1ccc(C)o1, O=C(CCCn1c(=O)[nH]c2cc(Cl)ccc2c1=O)NCCN1CCN(c2ccccc2)CC1, CC(=O)OC(C)C[N+](C)(C)C (stereo not drawn), COc1ccc([C@H]2CC(=O)C=C(c3ccc(OC(F)(F)F)cc3)C2)cc1OC, Cc1cc(C)n2nc(C(=O)N3CCN(Cc4ccc5c(c4)OCO5)CC3)nc2n1, COc1ccc(NC(C)=O)cc1NC(=O)CN1CCN(c2ccccn2)CC1, CCC(=O)c1ccc(OCC(=O)Nc2ccc(N3CCCCC3)cc2)cc1, O=C(CSC1CC(=O)N(CCc2ccccc2)C1=O)Nc1ccc(Cl)cc1 (stereo not drawn), Cc1cc(C(=O)NNC(=O)c2ccccc2O)c(C)o1, Cc1ccccc1N1CCN(CCCOc2ccc3c(C)cc(=O)oc3c2)CC1, CS/C(=C\C(=O)c1ccco1)Nc1ccccc1Cl, Cc1ccc(O)c(-c2cc(C(=O)Nc3c(C)n(C)n(-c4ccccc4)c3=O)[nH]n2)c1, CN(CCO)S(=O)(=O)c1ccc2c(c1)C(=O)c1cc(S(=O)(=O)N(C)CCO)ccc1-2, CN1CCN(S(=O)(=O)c2cccc(C(=O)Nc3sccc3C#N)c2)CC1, O=C(c1c(Cl)cccc1Cl)N1CCN(c2cccc3[nH]ccc23)CC1, CCOC(=O)[C@H]1[C@H]2COc3ccc(C)cc3[C@@H]2N2C(=O)CN(Cc3ccc(F)cc3)C(=O)[C@@]12C, CN(C)CCOC(=O)C(c1ccccc1)C1(O)CCCC1 (stereo not drawn), O=C(CCN1CCN(c2ccccc2)CC1)NNC(=S)Nc1ccccc1, NS(=O)(=O)c1ccc(CCNC(=O)NC2CCCCC2)cc1, O=C1C=C(c2cccc(Br)c2)C[C@@H](c2ccc(F)cc2)C1, O=C(CCN1CCN(C/C=C/c2ccccc2)CC1)Nc1ccccc1Cl, CCC(CC)NC(=O)/C=C/c1cccc([N+](=O)[O-])c1, COc1ccc(N2CCN(Cc3cc(=O)oc4ccc5ccccc5c34)CC2)cc1
